Assay results as given in the supplement of paper PMC3334620.
Whole data set: some 33,000 sequences, median “E-score (-0.5 to 0.5)” near -0.013, cut for the highest 2% near 0.3. For the sample, the highest values were picked, then their nearest neighbours and some sequences at random.

biological target: T1, Msn1 (UniProt P22148); test: PBM E-score (8-mer binding enrichment) (E-score (-0.5 to 0.5)); higher = stronger / more preferred TF binding; details: protein concentration: 200 nM; construct: GST-full length
T1 sequence: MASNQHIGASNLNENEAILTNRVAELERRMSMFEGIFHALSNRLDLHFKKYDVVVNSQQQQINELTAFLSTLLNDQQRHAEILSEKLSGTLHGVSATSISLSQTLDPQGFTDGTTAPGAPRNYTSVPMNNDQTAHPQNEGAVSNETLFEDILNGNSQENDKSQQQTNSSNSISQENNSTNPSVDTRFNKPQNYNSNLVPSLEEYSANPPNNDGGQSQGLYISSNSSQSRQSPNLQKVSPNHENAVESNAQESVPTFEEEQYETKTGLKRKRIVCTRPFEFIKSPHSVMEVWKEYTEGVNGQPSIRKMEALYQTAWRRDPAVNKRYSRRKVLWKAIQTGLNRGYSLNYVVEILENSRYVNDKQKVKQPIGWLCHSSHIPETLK
Experimental: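 Universal 'all 10-mer' protein binding microarrays (Agilent AMADID 015681) probed with GST-tagged S. cerevisiae TFs (full-length or DBD) made by in vitro transcription/translation (PURExpress), about 100-200 nM. Bound TF was detected with fluorescent anti-GST. Each ungapped 8-mer (which stands for itself and its reverse complement) is scored by the PBM enrichment score (E-score), a modified Wilcoxon-Mann-Whitney statistic from -0.5 to +0.5, computed with the Universal PBM Analysis Suite. Scale: above 0.35 generally sequence-specific binding.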

Row | Sequence | PBM E-score
1 | CTACATTC | -0.121
2 | CGTACCAA | 0.182
3 | GAAATGTC | 0.487
4 | CATGTCAC | 0.291
5 | ACAAATCA | 0.266
6 | ATAGGACA | 0.457
7 | GCATGTCC | 0.459
8 | CAGAAATA | 0.0248
9 | CCACTTAC | -0.133
10 | CAATGTCA | 0.262
11 | ACATTCGT | 0.0578
12 | CTGGACAC | 0.29
13 | GCCTAGTA | -0.087
14 | GGTCGCAA | -0.11
15 | CCCTAAAC | -0.171
16 | GTCCGAAA | 0.312
17 | AATAATAT | 0.33
18 | AAACGAGC | -0.0279
19 | AGATGCGA | 0.0645
20 | GAGCCCTC | -0.318
21 | ATTTGGAC | 0.366
22 | CGGTACAA | 0.311
23 | AAGCAAGG | -0.0227
24 | CCTTGTCC | 0.449
25 | AATGCGTG | 0.0114

Row | Sequence | PBM E-score
26 | TATGTCAA | 0.31
27 | ACTCTCCA | -0.0814
28 | GCGGTAGC | 0.041
29 | CGGACAGA | 0.302
30 | TGGGTCAA | -0.0713
31 | ATCGCAAA | 0.0406
32 | CGCGCCCG | -0.0907
33 | AGCCACTA | -0.0424
34 | GAAGGATA | -0.142
35 | ATTTGTCA | 0.46
36 | GACATTAA | 0.431
37 | CACGGACG | 0.175
38 | AGGGGACG | -0.0829
39 | CACATTTA | 0.15
40 | AACAAAAG | 0.101
41 | ATGGGACA | 0.429
42 | CTGGTCGC | -0.0171
43 | AATAGGAT | 0.157
44 | CTGGGAAA | -0.203
45 | GGTGACAA | 0.322
46 | GATTGGAC | 0.109
47 | CAAATTAA | 0.0951
48 | AAGTCCAG | 0.244
49 | ACAAATGA | 0.317
50 | ACATATCG | 0.231

Row | Sequence | PBM E-score
51 | GAGAAACC | -0.0447
52 | ACATTAGC | 0.147
53 | ACATGCCT | -0.119
54 | CTGCTACC | -0.0604
55 | CGTATCAA | 0.0969
56 | AAGGGACT | 0.0205
57 | CCACAATA | -0.105
58 | AGCGGACG | 0.0534
59 | AGGTACAC | 0.139
60 | TGCGACCA | 0.0994
61 | CCTTAATC | -0.105
62 | GAGATGAA | 0.024
63 | CACATTGA | 0.0276
64 | CGGACACG | 0.338
65 | ATAGACTA | 0.00413
66 | CACATGAA | 0.0613
67 | AATAACTC | 0.00363
68 | CGCAGACG | 0.0312
69 | AACATTGC | -0.162
70 | TAAGAGTA | 0.0785
71 | AAACAGTA | -0.0344
72 | CGACATAA | 0.286
73 | AGGGGACC | -0.207
74 | ATGTACCA | 0.316
75 | ACTTAGCG | 0.074

Row | Sequence | PBM E-score
76 | GCATTTAC | 0.0372
77 | ATATCCGG | 0.11
78 | CACCCGTA | -0.0199
79 | AAGTACAC | 0.192
80 | GAATGTAC | 0.342
81 | CAGTACAA | 0.262
82 | ATTCGGAG | 0.0972
83 | ATAAGTCG | 0.0746
84 | ACTACGCA | -0.18
85 | TGGCCCAA | -0.0694
86 | ATCGTTTA | 0.141
87 | CTGTCCTC | 0.197
88 | AGCGCGTG | -0.133
89 | GTTTAATA | 0.315
90 | AACAAACC | 0.155
91 | AAGCTCCA | -0.219
92 | ACAACATG | 0.0414
93 | GGACAACA | 0.337
94 | GCCGGTCC | -0.233
95 | AAGACTAT | -0.0507
96 | CTCGGACC | 0.165
97 | ATACATAT | 0.264
98 | GTCCTTAA | 0.433
99 | ACCGGTAA | -0.0138
100 | TGAATGAA | 0.0496

Row | Sequence | PBM E-score
101 | GAACAGGC | -0.164
102 | CACAATGG | 0.0832
103 | AAGGTCGT | -0.0332
104 | TACATGTA | 0.247
105 | AGGTGTCC | 0.263
106 | CGTATTGA | -0.0137
107 | CAGGTAGA | -0.142
108 | CAGCGTTA | -0.131
109 | GACTCCTC | -0.149
110 | GACGTCCA | 0.207
111 | CAATTGTC | 0.445
112 | ATGTCTAG | 0.373
113 | CCTGGACA | 0.417
114 | TCGCAAGA | -0.177
115 | CGGGCAGC | -0.122
116 | ACAATTGT | 0.363
117 | CTCACCCA | -0.0776
118 | GATGACAC | 0.06
119 | AGCCAGAC | -0.072
120 | AGAGATCG | -0.0703
121 | CACATTGC | 0.115
122 | ATGTTTTG | 0.12
123 | ACCATGGG | -0.161
124 | AACAATAC | 0.158
125 | CTGGGCCC | -0.252

Row | Sequence | PBM E-score
126 | GCATTTCA | 0.0826
127 | AGCGCATA | 0.034
128 | CGTATGTA | 0.148
129 | CAGACATG | 0.26
130 | ATTGGACG | 0.211
131 | CATGTCCC | 0.459
132 | GTGGGAGA | -0.317
133 | AGATGACA | 0.157
134 | CAACGGAC | 0.121
135 | AATGACAT | 0.42
136 | CACTAATA | 0.0713
137 | AGATTTAT | 0.0411
138 | TACAGGAA | 0.0582
139 | ATTGTCTC | 0.378
140 | ACTGGACT | 0.105
141 | ATTTGTTA | 0.087
142 | TCCTTCGA | 0.11
143 | GTCACGGA | 0.308
144 | CGAAAGCG | 0.0854
145 | CTAGACAG | 0.00829
146 | TGACATCA | 0.257
147 | ATGTACGA | 0.215
148 | TGTCACAA | 0.378
149 | AGAAATGG | -0.076
150 | GACATAAA | 0.44

Row | Sequence | PBM E-score
151 | ACTAGGAG | -0.201
152 | AAGGACCT | 0.0694
153 | ACAAAGGT | 0.218
154 | CGGACAAC | 0.369
155 | CGCCGGCG | 0.204
156 | GGTCCTAA | 0.18
157 | AACATTAC | -0.108
158 | ATATGTAC | 0.371
159 | GATAAGGC | 0.0376
160 | ATTTGACG | 0.15
161 | GTTGACAA | 0.269
162 | GAGGATCC | -0.0362
163 | AAGACATA | 0.382
164 | ACCAACAG | -0.127
165 | GCCGGACC | -0.0867
166 | CCTAGCTC | -0.148
167 | CGCTACAC | -0.231
168 | ATCACAGC | 0.053
169 | TACAAAAA | 0.264
170 | ACAAACGC | 0.172
171 | GTACATTA | 0.278
172 | GATAGGCA | -0.0844
173 | GTATGTTA | 0.0222
174 | TCTAGACA | 0.332
175 | CGACCTGA | 0.0583

Row | Sequence | PBM E-score
176 | AGAGTATG | -0.143
177 | CTGTCTCA | 0.087
178 | CACATACC | 0.0401
179 | ATGAGTGA | 0.12
180 | GGCACTAC | -0.284
181 | AAGTCTAG | -0.107
182 | CTGAGCTC | 0.0318
183 | AAACATAT | 0.258
184 | AGTTGTCG | 0.168
185 | CCACGTGG | -0.276
186 | ACAAGACA | 0.34
187 | CGACATGC | 0.218
188 | GAGGGTAC | -0.202
189 | GATTGCTA | -0.0824
190 | TCGGACGA | 0.199
191 | ATGACACC | 0.0663
192 | CGGTTAGA | -0.22
193 | ACATACCG | 0.114
194 | GCAGAGGC | -0.241
195 | AGGTCCCA | -0.081
196 | AGGGACAG | 0.107
197 | AATATGTG | 0.181
198 | AATGTCGA | 0.299
199 | ATATGAGA | 0.0596
200 | AACAGACA | 0.295

Row | Sequence | PBM E-score
201 | CTTGTCTC | 0.319
202 | ATTTGAGC | -0.0055
203 | AATCTGGG | -0.203
204 | CATATTAA | 0.32
205 | AATTCAGG | 0.109
206 | CTGTCTGA | 0.0827
207 | TAGGACAA | 0.491
208 | ATGATCTG | 0.0873
209 | GCGTCTGA | -0.101
210 | ACTAGCTG | 0.0299
211 | ACCAGGAC | 0.329
212 | ACAAATTA | 0.357
213 | TACACTGA | 0.0723
214 | AAGACAGG | 0.0873
215 | GGACAGAA | 0.332
216 | AGTCATAA | 0.0855
217 | TTAGACAA | 0.394
218 | ACGAGCTC | -0.0205
219 | AACATAGA | -0.021
220 | CGTACTAA | 0.093
221 | ATACATAC | -0.0367
222 | CGCCTGGA | -0.0478
223 | AGAGGACC | -0.208
